Results from PubChem BioAssay (EPA / NIEHS).
Active and inactive are the calls of the source. The calls were made as follows: active = hit-call score of the fitted dose curve at least 0.9, where 1 is the maximum; inactive = score below 0.9.

Assays:
[1] = ATG_CRE_CIS: Attagene CIS-FACTORIAL HepG2 Assay for human cAMP Responsive Element (CRE) binding protein 3 (AID 2282926); conditions: HepG2 CRE cis-reporter, Attagene multiplexed mRNA; actives raise or lower the signal
In short: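 Cells carrying cis-regulated reporter constructs respond through their own endogenous factors. After 24 h treatment, RNA is reverse-transcribed, amplified, labelled and sized by capillary electrophoresis; up- and down-regulation are both scored against vehicle.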

[2] = target: CCAAT/enhancer-binding protein beta (Homo sapiens) (UniProt P17676); experiment: ATG_C_EBP_CIS: Attagene CIS-FACTORIAL HepG2 Assay for human CCAAT/Enhancer Binding Protein (C/EBP) beta (AID 2282927); conditions: HepG2 Attagene cis-factorial transcription factor reporter; actives raise or lower the signal
In short: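 Chemical-treated HepG2 cells (24 h) bearing cis-regulated reporter constructs were processed for total RNA, then reverse transcription, PCR amplification, fluorescent primer extension and fragment analysis; gain- and loss-of-signal were fitted against DMSO.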

[3] = ATG_CMV_CIS: Attagene CIS-FACTORIAL HepG2 Assay for human CMV (Internal Marker) (AID 2282928); conditions: HepG2 CMV promoter reporter, transcription factor profiling; actives raise or lower the signal;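 also: endpoint acts as a background internal control marker rather than a target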
In short: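 Bidirectional fits against DMSO are applied to reporter mRNA, read by RT-PCR with capillary electrophoresis, from HepG2 cells exposed 24 h. The endpoint serves as an internal CMV background marker within the cis-factorial reporter panel.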

[4] = ATG_DR4_LXR_CIS: Attagene CIS-FACTORIAL HepG2 Assay for human Liver X Receptor (LXR), DR4 submotif (AID 2282929); conditions: HepG2 Attagene DR4 cis-reporter, mRNA transcription; actives raise or lower the signal
In short: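 Fluorescence intensity of labelled reporter cDNA fragments, separated by capillary electrophoresis, gives the signal. HepG2 cells bearing cis-regulated reporter constructs were treated 24 h; activity fitted bidirectionally relative to DMSO negative control.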

[5] = target: Aryl hydrocarbon receptor (Homo sapiens) (UniProt P35869); experiment: ATG_Ahr_CIS: Attagene CIS-FACTORIAL HepG2 Assay for human Aryl Hydrocarbon Receptor (Ahr) (AID 2282930); conditions: HepG2 AhR cis-factorial reporter transcription; actives raise or lower the signal
In short: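 Following 24 h of chemical dosing, transfected HepG2 liver cells with cis-driven reporter units were lysed for RNA; reporter mRNA was quantified via RT-PCR and capillary electrophoresis, and responses fitted bidirectionally from DMSO.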

[6] = ATG_AP_2_CIS: Attagene CIS-FACTORIAL HepG2 Assay for human Activator Protein 2 (AP-2) (AID 2282932); conditions: HepG2 AP-2 cis-reporter, Attagene transcription factor profiling; actives raise or lower the signal
In short: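 Assay in transfected HepG2 with promoter-regulated reporters, 24 h incubation after dosing. Signal is reporter mRNA fluorescence (RT-PCR, capillary electrophoresis), analysed for both increases and decreases relative to DMSO controls.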

[7] = target: Retinoic acid receptor alpha (Homo sapiens) (UniProt P10276); experiment: ATG_DR5_RAR_CIS: Attagene CIS-FACTORIAL HepG2 Assay for human Retinoic Acid Receptor Alpha (RARE), DR5 submotif (AID 2282934); conditions: HepG2 Attagene cis-factorial RARE DR5 reporter, mRNA; actives raise or lower the signal
In short: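 Transfected HepG2 reporter cells are exposed to chemicals for 24 h. Then RNA is extracted and the DR5 element reporter transcript is measured by RT-PCR and capillary electrophoresis, with bidirectional curve fitting relative to DMSO.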

[8] = target: Transcription factor E2F1 (Homo sapiens) (UniProt Q01094); experiment: ATG_E2F_CIS: Attagene CIS-FACTORIAL HepG2 Assay for human E2F Transcription Factor 1 (AID 2282935); conditions: HepG2 Attagene cis-reporter, E2F reporter RNA transcripts; actives raise or lower the signal
In short: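 In this cis-factorial format, endogenous factor activity drives transfected reporters in HepG2; transcripts collected at 24 h are quantified by fluorescence after RT-PCR and capillary separation.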

[9] = ATG_E_Box_CIS: Attagene CIS-FACTORIAL HepG2 Assay for human Enhancer Box (E-box) (AID 2282936); conditions: HepG2 E-box cis-reporter transcription, actives raise or lower the signal
In short: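 Measured 24 h post-dosing in HepG2 cells transfected with multiple cis-regulated reporter units, signal being reporter mRNA induction detected by fluorescent RT-PCR with capillary electrophoresis; gain or loss fitted against DMSO.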

[10] = ATG_M_61_CIS: Attagene CIS-FACTORIAL HepG2 Assay for M61 Transcription Factor (Internal Marker) (AID 2282937); conditions: HepG2 Attagene CIS-FACTORIAL M61 internal marker reporter; actives raise or lower the signal
In short: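 Endogenous transcription factor activity in HepG2 is read through transiently transfected cis-element reporter units. After 24 h dosing, RNA undergoes reverse transcription, PCR and primer extension with 6-FAM before capillary electrophoresis; DMSO-referenced bidirectional fit.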

[11] = ATG_EGR_CIS: Attagene CIS-FACTORIAL HepG2 Assay for human Early Growth Response 1 (EGR1) (AID 2282938); conditions: HepG2 Attagene CIS-FACTORIAL EGR reporter mRNA; actives raise or lower the signal
In short: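 Activity is taken as induction or loss of reporter mRNA versus DMSO, fitted bidirectionally. Transcripts from cis-regulated reporter units in transiently transfected HepG2 were measured after 24 h by RT-PCR with capillary electrophoresis.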

[12] = ATG_Ets_CIS: Attagene CIS-FACTORIAL HepG2 Assay for human Erythroblast Transformation Specific (ETS) (AID 2282941); conditions: HepG2 ETS cis-reporter transcription, actives raise or lower the signal
In short: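 Endogenous transcription factor activity read as reporter mRNA via RT-PCR and capillary electrophoresis, with gain or loss fitted bidirectionally against DMSO. Human HepG2 liver cells, transiently transfected CIS reporter constructs, 24 h exposure.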

[13] = ATG_FoxO_CIS: Attagene CIS-FACTORIAL HepG2 Assay for human Forkhead box O (FoxO) (AID 2282943); conditions: HepG2 Attagene cis-reporter, FoxO element, mRNA; actives raise or lower the signal
In short: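 24 h chemical exposure, HepG2 with transient cis-MRTU transfection. RNA extraction, oligo(dT) RT, reporter-specific PCR, primer-extension labelling, HpaI digestion, CE fragment analysis; bidirectional fit, DMSO baseline.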

[14] = ATG_GLI_CIS: Attagene CIS-FACTORIAL HepG2 Assay for human Zinc Finger Protein GLI1 (AID 2282945); conditions: HepG2, Attagene cis-factorial reporter mRNA, GLI element; actives raise or lower the signal
In short: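 HepG2 cells transiently transfected with cis-promoter multiplexed reporter units report endogenous transcription factor activity. After 24 h chemical exposure, reporter mRNA was quantified by RT-PCR, 6-FAM labelling, HpaI digestion and capillary electrophoresis, with bidirectional fitting against DMSO.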

[15] = ATG_BRE_CIS: Attagene CIS-FACTORIAL HepG2 Assay for human Bone Morphogenetic Protein (BMP) Response Element (BRE) (AID 2282933); conditions: HepG2 BMP response element reporter, Attagene transcription factor profiling; actives raise or lower the signal
In short: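 Fluorescence-labelled reporter cDNA fragments, separated by capillary electrophoresis, gave the signal for this component of a 52-readout multiplex. HepG2 cells were transfected, exposed to chemicals for 24 h, and compared with DMSO using bidirectional fitting.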

[16] = ATG_M_19_CIS: Attagene CIS-FACTORIAL HepG2 Assay for M19 Transcription Factor (Internal Marker) (AID 2282939); conditions: HepG2 Attagene CIS-FACTORIAL M19 internal marker reporter; actives raise or lower the signal
In short: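 HepG2, MRTU transient transfection, 24 h dosing. Total RNA → RT-PCR → 6-FAM primer extension → HpaI digest → CE fluorescence. Bidirectional curve fit, DMSO negative control.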

[17] = ATG_GATA_CIS: Attagene CIS-FACTORIAL HepG2 Assay for human GATA Binding Protein (AID 2282944); conditions: HepG2 GATA cis-element reporter, Attagene multiplex mRNA; actives raise or lower the signal
In short: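 Cells: HepG2, transiently transfected with cis-regulated reporter transcription units. Exposure: 24 h. Detection: RT-PCR plus capillary electrophoresis of FAM-labeled fragments. Analysis: bidirectional, DMSO as baseline.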

[18] = ATG_AP_1_CIS: Attagene CIS-FACTORIAL HepG2 Assay for human Activator Protein 1 (AP-1) (AID 2282931); conditions: HepG2 Attagene cis-factorial AP-1 reporter mRNA; actives raise or lower the signal
In short: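 Multiplexed HepG2 reporter assay, 24 h dosing. mRNA induction detected by RT-PCR plus capillary electrophoresis. Activity fitted in both directions against DMSO.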

[19] = target: Hepatocyte nuclear factor 3-beta (Homo sapiens) (UniProt Q9Y261); experiment: ATG_FoxA2_CIS: Attagene CIS-FACTORIAL HepG2 Assay for human Forkhead box A2 (FOXA2) (AID 2282942); conditions: HepG2 cis-reporter transcription factor activity, 24 h; actives raise or lower the signal
In short: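 Reporter transcript induction is measured by fluorescence after capillary electrophoresis of RT-PCR products from HepG2 cells exposed 24 h. Cis-regulated reporter units report endogenous factor activity; curves fitted both directions against DMSO.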

[20] = ATG_ERE_CIS: Attagene CIS-FACTORIAL HepG2 Assay for Estrogen Response Element (ERE) (AID 2282940); conditions: HepG2 ERE cis-reporter, Attagene RNA transcript; actives raise or lower the signal
In short: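 After a 24 h chemical treatment, RNA from reporter-transfected HepG2 cells is reverse-transcribed, PCR-amplified and fluorescently labelled. Fragments separated by capillary electrophoresis give reporter signal; DMSO serves as negative control.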

Measured: AC50

Transcription factor E2F1 (Homo sapiens), sequence (Q01094 whole entry, looked up): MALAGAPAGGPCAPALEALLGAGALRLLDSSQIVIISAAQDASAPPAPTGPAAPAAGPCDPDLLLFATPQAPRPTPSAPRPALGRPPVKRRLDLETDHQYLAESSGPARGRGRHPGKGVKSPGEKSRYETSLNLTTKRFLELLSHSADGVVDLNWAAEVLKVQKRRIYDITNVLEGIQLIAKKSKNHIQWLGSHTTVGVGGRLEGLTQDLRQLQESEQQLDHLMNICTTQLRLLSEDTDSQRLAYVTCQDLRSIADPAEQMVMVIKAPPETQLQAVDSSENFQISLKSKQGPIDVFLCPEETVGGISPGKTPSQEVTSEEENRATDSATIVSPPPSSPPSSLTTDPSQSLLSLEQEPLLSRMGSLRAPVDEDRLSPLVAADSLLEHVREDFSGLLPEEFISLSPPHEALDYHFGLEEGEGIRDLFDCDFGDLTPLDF
CCAAT/enhancer-binding protein beta (Homo sapiens), sequence (P17676 whole entry, looked up, the tested form may be a part): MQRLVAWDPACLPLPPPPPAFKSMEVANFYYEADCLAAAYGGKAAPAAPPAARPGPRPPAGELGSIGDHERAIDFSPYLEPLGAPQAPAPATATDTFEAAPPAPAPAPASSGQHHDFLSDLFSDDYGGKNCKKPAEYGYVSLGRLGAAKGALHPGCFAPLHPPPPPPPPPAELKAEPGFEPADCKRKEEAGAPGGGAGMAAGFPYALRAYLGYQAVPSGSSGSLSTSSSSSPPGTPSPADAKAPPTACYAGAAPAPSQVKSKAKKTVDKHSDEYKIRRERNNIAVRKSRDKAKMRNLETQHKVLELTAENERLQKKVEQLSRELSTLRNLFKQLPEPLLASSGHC
Hepatocyte nuclear factor 3-beta (Homo sapiens), sequence (Q9Y261 whole entry, looked up): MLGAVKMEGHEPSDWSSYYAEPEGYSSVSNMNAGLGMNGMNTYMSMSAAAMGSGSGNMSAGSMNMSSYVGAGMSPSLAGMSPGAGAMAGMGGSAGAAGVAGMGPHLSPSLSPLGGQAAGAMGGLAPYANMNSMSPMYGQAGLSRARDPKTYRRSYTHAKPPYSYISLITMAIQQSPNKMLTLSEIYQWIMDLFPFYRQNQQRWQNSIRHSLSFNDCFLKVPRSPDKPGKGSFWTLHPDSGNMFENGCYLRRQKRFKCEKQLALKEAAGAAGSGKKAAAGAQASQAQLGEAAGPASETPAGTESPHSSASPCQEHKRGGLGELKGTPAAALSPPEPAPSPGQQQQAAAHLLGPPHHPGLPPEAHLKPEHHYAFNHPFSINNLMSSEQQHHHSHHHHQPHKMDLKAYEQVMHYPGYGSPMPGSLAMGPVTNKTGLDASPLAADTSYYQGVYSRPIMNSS
Aryl hydrocarbon receptor (Homo sapiens), sequence (P35869 whole entry, looked up): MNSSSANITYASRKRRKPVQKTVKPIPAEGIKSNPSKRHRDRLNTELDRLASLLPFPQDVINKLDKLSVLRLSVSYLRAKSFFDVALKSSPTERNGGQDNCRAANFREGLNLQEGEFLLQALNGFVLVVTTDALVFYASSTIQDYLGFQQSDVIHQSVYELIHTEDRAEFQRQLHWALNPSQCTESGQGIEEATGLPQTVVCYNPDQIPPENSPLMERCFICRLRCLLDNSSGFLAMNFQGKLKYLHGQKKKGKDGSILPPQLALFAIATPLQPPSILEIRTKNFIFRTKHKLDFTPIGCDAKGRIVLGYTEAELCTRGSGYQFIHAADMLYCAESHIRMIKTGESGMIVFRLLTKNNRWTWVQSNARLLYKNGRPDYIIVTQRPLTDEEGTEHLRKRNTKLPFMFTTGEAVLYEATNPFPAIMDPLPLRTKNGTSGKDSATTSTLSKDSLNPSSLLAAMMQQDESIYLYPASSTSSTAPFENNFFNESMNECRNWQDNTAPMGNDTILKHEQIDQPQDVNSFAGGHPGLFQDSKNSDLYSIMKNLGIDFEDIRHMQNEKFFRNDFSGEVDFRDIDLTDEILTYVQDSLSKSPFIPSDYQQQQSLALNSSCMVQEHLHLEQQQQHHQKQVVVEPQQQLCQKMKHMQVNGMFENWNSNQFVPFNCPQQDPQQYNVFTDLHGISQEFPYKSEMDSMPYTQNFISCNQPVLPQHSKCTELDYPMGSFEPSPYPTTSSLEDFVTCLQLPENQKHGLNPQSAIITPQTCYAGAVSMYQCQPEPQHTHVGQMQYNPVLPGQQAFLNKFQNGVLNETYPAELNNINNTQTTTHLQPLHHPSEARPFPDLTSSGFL
Retinoic acid receptor alpha (Homo sapiens), sequence (P10276 whole entry, looked up): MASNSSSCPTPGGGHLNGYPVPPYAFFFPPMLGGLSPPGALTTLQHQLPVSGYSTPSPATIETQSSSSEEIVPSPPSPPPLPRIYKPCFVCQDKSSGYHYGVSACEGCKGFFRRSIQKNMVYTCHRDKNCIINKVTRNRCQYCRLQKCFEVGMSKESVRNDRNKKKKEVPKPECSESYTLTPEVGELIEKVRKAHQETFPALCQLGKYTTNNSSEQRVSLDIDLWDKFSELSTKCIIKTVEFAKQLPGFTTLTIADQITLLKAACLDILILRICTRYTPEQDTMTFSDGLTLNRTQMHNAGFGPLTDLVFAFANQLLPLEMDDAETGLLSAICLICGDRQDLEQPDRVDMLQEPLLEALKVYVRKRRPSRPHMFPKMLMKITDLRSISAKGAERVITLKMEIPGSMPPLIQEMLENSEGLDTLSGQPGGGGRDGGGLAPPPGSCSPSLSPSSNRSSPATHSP

Cc1c(Cl)cccc1[N+](=O)[O-]
not listed: [15] | [16] | [17] | [18] | [19] | [20]
inactive: all other assays above

CC/C=C\CCOC(=O)CC
not listed: [7] | [12] | [18] | [19] | [20]
inactive: all other assays above

NCCNc1cccc2ccccc12
active: [1] 170 µM | [2] 169 µM | [6] 100 µM | [9] 176 µM | [11] 141 µM
not listed: [5] | [20]
inactive: all other assays above

O=CN1CCOCC1
not listed: [6] | [7] | [18]
inactive: all other assays above

CCc1ncc(C)[nH]1
not listed: [8] | [15] | [18] | [20]
inactive: all other assays above

Cc1ccc(-c2ccccc2)cc1
not listed: [5] | [6] | [20]
inactive: all other assays above

C/C=C(\C)C(=O)OCCc1ccccc1
not listed: [5] | [20]
inactive: all other assays above

CCCCCC(=O)CC
not listed: [7] | [18] | [20]
inactive: all other assays above

CCCCC1CCC(O)CC1 (configuration not stated)
not listed: [5] | [20]
inactive: all other assays above

Cc1c(OCC(F)(F)F)ccnc1CS(=O)c1nc2ccccc2[nH]1 (configuration not stated)
active: [4] 134 µM | [15] 153 µM | [11] 27.8 µM
not listed: [5] | [12] | [20]
inactive: all other assays above

Cc1cc(=O)oc2cc(N(C)C)ccc12
active: [1] 54.1 µM | [3] 46.7 µM
not listed: [5] | [6] | [12] | [16] | [19] | [20]
inactive: all other assays above

CC(=O)O[C@@H]1C[C@@H]2CC[C@@]1(C)C2(C)C
not listed: [5] | [6] | [20]
inactive: all other assays above

COC(=O)c1ccc(C)cc1C1=NC(C)(C(C)C)C(=O)N1 (configuration not stated) (tested in a mixture with another compound)
not listed: [5] | [7] | [15] | [20]
inactive: all other assays above

C=C[Si]1(C)O[Si](C)(C=C)O[Si](C)(C=C)O[Si](C)(C=C)O1 (configuration not stated)
active: [3] 51.7 µM | [4] 4.46 µM
not listed: [18] | [20]
inactive: all other assays above

CCOCCOCCOCC
not listed: [7] | [15] | [18] | [19] | [20]
inactive: all other assays above
